TDP1 cell noCPT = qHTS for Inhibitors of human tyrosyl-DNA phosphodiesterase 1 (TDP1): qHTS in cells in absence of CPT; AID 686978, 2013; DT40 Tdp1-/- hTDP1 cells, no CPT, ATP luminescence, 48 h; Potency, µM (highest dose often 46.2 µM), usual class: inhibitors; 420,000 tested, 15% active; note: nearly all actives have a fitted effect of over 55% in size
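Growth kinetics read by CellTiter-Glo luminescence after ≥48 hr at 37 °C. Cells: DT40 Tdp1-/- stably carrying human TDP1, 400 per well, compound exposure in the absence of CPT (DMSO vehicle).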
TDP1 cell CPT = DT40-hTDP1 cell growth loss with CPT; 420,000 tested, 12% active; chicken DT40 Tdp1-/-;hTDP1 cells + 20 nM CPT, ATP luminescence, 48 h; AID 686979; Potency, µM (series often up to 46.2 µM), actives largely listed as inhibitors; note: nearly all actives have a fitted effect of over 55% in size
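Chicken DT40 Tdp1-/- cells stably complemented with human TDP1 were seeded at 400 cells/well in medium containing 20 nM camptothecin, exposed to pin-transferred compounds, and grown at 37 °C for at least 48 hr. Viability was read as ATP luminescence.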
HT1080NT lethal = kills 2HG-producing HT-1080-NT fibrosarcoma cells | HT-1080-NT fibrosarcoma viability, CellTiter-Glo ATP luminescence, 48 h | Potency, µM (series often up to 46.1 µM), actives largely listed as cytotoxic | 360,000 tested, 1.6% active;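 note: NT is the 2HG producing partner of a matched IDH1 knockdown line; nearly all actives have a fitted effect of over 55% in size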
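HT-1080-NT; 750 cells/well; 5% FBS RPMI; 48 h compound, 37 degrees C; CellTiter-Glo luminescence; curve fitting and curve-class assignment.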
IL1B secr inh = inflammasome signaling inhibition, IL-1 beta readout; THP-1 LPS/ATP IL-1B secretion, AlphaLISA, 16 h; hits give low values; activity change, % at 57.5 µM; 360,000 tested, 4.7% active; in the data active = activity change below about -50%; inconclusive = mostly about -30% to -49%
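THP-1 cells pretreated 1 hr with compounds (up to 57.5 uM final), then stimulated with LPS (250 ng/mL final) plus ATP (1.25 mM final); secreted IL-1B measured by AlphaLISA after 16 hr, decreased signal indicating inhibition.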
HT1080 IDH1KD tx = toxicity to HT-1080 IDH1 knockdown cells (counter line); Potency, µM (highest dose often 46.1 µM), actives largely listed as cytotoxic; 360,000 tested, 2% active; HT-1080 IDH1 knockdown viability, ATP luminescence, 48 h
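Using the IDH1-knockdown HT-1080 line run in the same batch and compound series as the NT line, viability after 48 h at 37 °C was determined by CellTiter-Glo luminescence and expressed as % activity.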
A number is an active result; . = inactive; ? = inconclusive; / = not tested or not shown; [ ] = another dose, or the depositor's remark. This is a sample that favours compounds with a hit; in the whole collection about 19% have one here. Unless noted, calls come from the whole dose curve; as a rule, active = well fitted curve in the direction sought with a large enough effect; inconclusive = small, poorly fitted or top-dose-only effect, or another doubt; inactive = no such curve, though single readings can be large; an effect the other way counts as inactive or inconclusive.

SMILES	TDP1 cell noCPT	TDP1 cell CPT	HT1080NT lethal	IL1B secr inh	HT1080 IDH1KD tx
O=C(Nc1cccc(-c2nc3cccnc3s2)c1)C1c2ccccc2Oc2ccccc21	?	?	.	.	?
Cc1ccc(C#CC[N+]2(CC#Cc3ccc(C)cc3)CCCCC2)cc1	0.0291µM	0.461µM	20.6µM	-86.0	14.6µM
COc1ccc(CCNC(=O)c2ccc(Cn3c(=O)c4ccccc4n(Cc4ccccc4Cl)c3=O)cc2)cc1OC	.	.	/	/	/
CN(Cc1cc(Cl)cc(Cl)c1O)Cc1c(O)ccc2ccccc12	?	?	.	-96	?
Cc1ccc(-c2ccccc2NC(=O)CS(=O)CC(=O)Nc2ccc(C)c(Cl)c2)o1 (stereo unspecified)	?	?	.	-77.4	23.1µM
Cc1ccc(C)c(NC(=O)c2cc(S(=O)(=O)NCCc3ccccc3)ccc2F)c1	?	23µM	/	/	/
Cc1ccc(C(=O)CC(=O)c2ccc(C)cc2O)cc1	18µM	?	.	.	?
O=C(Cn1ccc2cc(S(=O)(=O)N3CCCCCC3)ccc21)NCc1cccc(Cl)c1	18µM	?	/	/	/
CC(C)(C)c1cc(CCC(=O)Nc2ccncc2)cc(C(C)(C)C)c1O	.	.	.	?	.
CN(C)/C=C1/Sc2ccccc2C1=O	.	.	.	.	.
O=c1c(OCc2ccccc2)cccn1Cc1ccccc1	?	.	.	?	.
O=C(O)Cn1c(SCCOc2ccc(Cl)cc2)nc2ccccc21	.	.	.	.	.
Cc1cc(N2CCN(c3ncccn3)CC2)nc2c(C)cccc12	15µM	?	.	.	.
CCCN(C(=O)COc1cc(=O)n(CC)c2ccccc12)c1ccc(C(C)C)cc1	10µM	16µM	/	/	/
Cn1c(SCC(=O)Nc2cccc(F)c2)nc2c(c1=O)SCC2	18µM	15µM	.	.	.
Cc1ccc(NC(=O)c2cc(S(=O)(=O)NCCc3ccccc3)ccc2F)cc1Cl	?	?	16µM	-88	16µM
Cc1cc(C(=O)NCCC2=CCCCC2)ccc1[N+](=O)[O-]	.	.	.	.	.
O=C(NCc1cccc(F)c1)c1[nH]c(C(F)(F)F)nc1-c1ccccc1	?	?	?	.	.
CN(C)CCCN1C(=O)C2CCc3[nH]c4ccccc4c3C2C1=O (stereo unspecified)	.	.	.	.	.
COc1ccc(CCC(=O)NNC(=O)Nc2ccc(C(C)C)cc2)cc1	.	.	.	.	.
O=c1cnc2cnc(Nc3ccccc3)nc2n1C[C@H]1CCCO1	9.2µM	8.2µM	/	/	/
O=C(COC(=O)c1ccc2[nH]c3c(c2c1)CCCC3)Nc1ccccc1Cl	.	.	.	.	.
O=C(COc1ccc(NC(=O)c2ccccc2)cc1)c1ccccc1	?	.	.	.	.
Cc1ccc(S(=O)(=O)NCc2cccnc2)cc1C(=O)N1CCCC1	.	.	.	.	.
Cc1ccsc1C1Nc2ccccc2-c2nc3ccccc3n21 (stereo unspecified)	?	?	.	.	.
SMILES	TDP1 cell noCPT	TDP1 cell CPT	HT1080NT lethal	IL1B secr inh	HT1080 IDH1KD tx
CC1=C(C(=O)N(C)C)CC(CC(=O)NC2CC2)C(=O)N1Cc1ccc(C(C)(C)C)cc1 (stereo unspecified)	?	.	.	.	.
Clc1cccc(Cl)c1CON/C=N/c1ncnc2sccc12	16.4µM	23.1µM	?	.	.
CCOc1ccc(-n2nc(CO)c(C(=O)NCC(C)O)n2)cc1 (stereo unspecified)	.	.	/	/	/
CCOC(=O)N1CCN(C(=O)c2ccc3c(c2)N(Cc2ccccc2F)C(=O)c2ccccc2S3(=O)=O)CC1	?	.	/	/	/
COc1ccc(Nc2nc(NCC3CCCO3)c3ccccc3n2)c(OC)c1 (stereo unspecified)	14.6µM	16.4µM	?	/	?
O=C(Nc1nnc(C23CC4CC(CC(C4)C2)C3)s1)c1ccc(N2C(=O)CCC2=O)cc1	25.9µM	?	.	.	.
CCCCN1C(=S)SC(C)(C)C1/[N+]([O-])=C/c1cccnc1 (stereo unspecified)	.	.	.	.	.
S=C1NC[C@H](Cc2cccc3ccccc23)N1CC1CCCCC1	23.1µM	?	.	.	.
Cc1noc(C)c1C(=O)N1CCC2(CCN(C(=O)NC(C)C)CC2)CC1	.	.	/	/	/
Cc1c(/C=C/C(=O)c2ccc(Cl)s2)cnn1C	?	.	.	.	.
CC(=O)NCCc1nc2ccccc2n1CCOc1cccc(C)c1	?	?	.	.	.
COc1ccc(CNC(=O)c2cnc3sc(N4CCCC4)nn3c2=O)c(OC)c1	.	.	/	/	/
COc1ccc(NC(=O)CSCC(=O)N2CCN(c3cccc(C(F)(F)F)c3)CC2)cc1	15µM	?	.	.	.
COc1cc2[nH]c(=O)n(CCCCCC(=O)NCCc3ccccc3)c(=O)c2cc1OC	.	.	/	/	/
CCCOc1ccc(F)cc1-c1cc(C(=O)NCc2cc(C(F)(F)F)cc(C(F)(F)F)c2)[nH]n1	?	?	?	.	?
CC1(c2ccccc2)CC(C)(C)N2C(=O)/C(=C3\SC(=S)NC3=O)c3cccc1c32 (stereo unspecified)	15µM	23µM	.	.	.
O=C(Nc1cccc(-c2nc3ccccc3o2)c1)c1ccc(-c2ccc(Br)cc2)o1	10µM	?	/	/	/
Cc1ccccc1C(=O)Nc1cc(-c2cc(C(C)(C)C)oc2C)nn1C	?	?	?	-59	?
COc1ccc2ncc3c(-c4ccc(C)c(C)c4)nn(CC(=O)Nc4ccccc4)c3c2c1	18µM	15µM	/	/	/
CCN(CC)CCn1c2c(c(SCC(=O)Nc3nc4ccc(C)cc4s3)nc1=O)CCC2	5.8µM	6.51µM	.	.	.
CC(C)COC(=O)NCC12C=CC(O1)C1C(=O)N(c3ccc(Cl)cc3)C(=O)C12 (stereo unspecified)	18.4µM	16.4µM	.	.	.
CCCc1nc2ccccc2n2c(-c3ccccc3)c3c(=O)n(C)c(=O)n(C)c3c12	?	13µM	/	/	/
COc1ccc(C)cc1S(=O)(=O)N(CC(=O)Nc1cc([N+](=O)[O-])ccc1C)c1ccc(C)c(C)c1	10µM	8.2µM	.	.	.
CCN(CC)c1ncnc2c1ncn2[C@H]1CN(Cc2ccncc2)C[C@@H](CO)O1	?	.	.	.	.
COc1ccccc1-c1cc(C2CC2)nc(N)c1C#N	.	.	.	.	.
Clc1cccc(CSC2=NCCCN2)c1	.	.	.	.	.
COc1ccc(C(=O)CSc2nnn(-c3cccc(NC(C)=O)c3)n2)cc1	23µM	?	.	/	.
Cc1ccc(NC(=O)c2cc3c(s2)CCCC3)cc1	.	?	.	-53	.

Compound activity (PubChem)
